{"source": "PubChem BioAssay (NCATS)", "key": {"[1]": {"biological_target": "Metallo-beta-lactamase type 2 (Klebsiella pneumoniae) (UniProt C7C422)", "sequence (C7C422 whole entry, looked up)": "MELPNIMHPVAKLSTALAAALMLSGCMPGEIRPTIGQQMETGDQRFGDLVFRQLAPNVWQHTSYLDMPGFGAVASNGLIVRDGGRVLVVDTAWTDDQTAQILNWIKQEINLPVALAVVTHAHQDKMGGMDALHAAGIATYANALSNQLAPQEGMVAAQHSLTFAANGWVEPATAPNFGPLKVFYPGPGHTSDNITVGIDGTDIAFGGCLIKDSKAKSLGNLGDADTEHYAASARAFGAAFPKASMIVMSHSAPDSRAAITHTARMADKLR", "experiment": "qHTS to identify inhibitors of the New Delhi Metallo-beta-lactamase (NDM): assay validation screen against the NCATS LOPAC Collection (AID 1794843);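 further: nitrocefin turnover by NDM-1 measured as 485 nm absorbance at plateau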", "summary_of_the_method": "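NDM-1 at 2 nM final in 50 mM HEPES pH 7.0, 1 uM ZnSO4, 0.01% Tween20, preincubated with LOPAC compounds pinned in DMSO; 50 uM nitrocefin (stock) added. Hydrolysis read as absorbance at 485 nm in the plateau phase.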"}, "[2]": {"biological_target": "Glutathione peroxidase 1 (Homo sapiens) (UniProt P07203)", "sequence (P07203 whole entry, looked up)": "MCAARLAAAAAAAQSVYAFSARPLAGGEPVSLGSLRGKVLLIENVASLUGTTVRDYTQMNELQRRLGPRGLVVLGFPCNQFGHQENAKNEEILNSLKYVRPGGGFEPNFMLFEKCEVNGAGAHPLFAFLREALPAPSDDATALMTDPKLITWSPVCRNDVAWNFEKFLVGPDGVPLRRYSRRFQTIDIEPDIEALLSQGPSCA", "experiment": "Primary qHTS Assay for Inhibitors of Recombinant Selenoprotein Glutathione Peroxidase 1 (GPX1) (AID 1845191); further: nearly all actives have a fitted effect of over 65% in size; further: potency means the concentration at half of the fitted maximal effect", "summary_of_the_method": "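NADPH consumption tracked by fluorescence at 340/450 nm between t=0 and t=15 min, room temperature. Final mix: 10 nM GPX1, 100 nM glutathione reductase, 1 mM GSH, 0.5 mM NADPH, 0.5 mM cumene hydroperoxide, 0.01% BSA; 30 min compound–enzyme preincubation.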"}, "[3]": {"biological_target": "Phospholipid hydroperoxide glutathione peroxidase GPX4 (Homo sapiens) (UniProt P36969)", "sequence (P36969 whole entry, looked up)": "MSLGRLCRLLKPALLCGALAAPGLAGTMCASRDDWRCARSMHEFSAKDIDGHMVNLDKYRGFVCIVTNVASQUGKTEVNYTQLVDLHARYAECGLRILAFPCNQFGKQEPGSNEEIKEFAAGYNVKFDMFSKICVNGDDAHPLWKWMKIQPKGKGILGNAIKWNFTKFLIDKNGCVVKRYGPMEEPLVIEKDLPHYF", "experiment": "Primary qHTS Assay for Inhibitors of Recombinant Selenoprotein Glutathione Peroxidase 4 (GPX4) (AID 1845192); further: nearly all actives have a fitted effect of over 65% in size", "summary_of_the_method": "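NADPH consumption followed by fluorescence at 340/450 nm, t=0 and after 15 min at room temperature. Reaction started with cumene hydroperoxide (0.5 mM final) after 30 min compound–GPX4 preincubation; final 200 nM GPX4, 100 nM GR, 1 mM GSH, 0.5 mM NADPH.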"}, "[4]": {"experiment": "NCATS anti-infectives library activity on HEK293 viability as a counter-qHTS vs the C. elegans viability qHTS (AID 1745854)", "summary_of_the_method": "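Counter-screen for cytotoxicity: HEK293, 24 hr, 37C, compounds up to 41.7 uM final (a dilution series, 1:5). Readout CellTiter-Glo luminescence, 10 min RT. Digitonin control, 83.3 uM final.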"}, "[5]": {"experiment": "NCATS anti-infectives library activity on the primary C. elegans qHTS viability assay (AID 1745855; calls by dose curve)", "conditions": "C. elegans worm area imaging, day 7; at 41.8 µM (top of the series) unless noted", "summary_of_the_method": "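GFP read-out by 488 nm laser cytometry at day 0, 3 and 7, gated on object perimeter, area and peak intensity, scored viability of PE254-GFP-FLuc worms exposed to compound in S medium with bacterial capsules at 21 °C.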"}}, "note": "Results filed as inconclusive are left out. Where a call stands in place of a potency, no number is given. Active and inactive are the calls of the source. Unless noted, the call rests on the fitted dose curve; in most records, active means well fitted curve in the direction sought with a large enough effect; inconclusive means small, poorly fitted or top-dose-only effect, or another doubt; inactive means no such curve, though single readings can be large; an effect the other way counts as inactive or inconclusive.", "data": [{"smiles": "CN(C)C(=O)/N=N/C(=O)N(C)C", "values": [{"measurement": "Potency", "setting": "[1]", "result": "inactive"}, {"measurement": "Potency", "setting": "[2]", "result": "inactive"}, {"measurement": "Potency", "setting": "[3]", "result": "inactive"}]}, {"smiles": "COc1cc(N)c(Cl)cc1C(=O)OCCN1CCCCC1", "values": [{"measurement": "Potency", "setting": "[1]", "result": "inactive"}, {"measurement": "Potency", "setting": "[2]", "result": "inactive"}, {"measurement": "Potency", "setting": "[3]", "result": "inactive"}]}, {"smiles": "OC[C@H]1O[C@@H](n2cnc3cncnc32)[C@H](O)[C@@H]1O", "values": [{"measurement": "Potency", "setting": "[1]", "result": "inactive"}, {"measurement": "Potency", "setting": "[2]", "result": "inactive"}, {"measurement": "Potency", "setting": "[3]", "result": "inactive"}]}, {"smiles": "CCN1C(=O)C=CC1=O", "values": [{"measurement": "outcome", "setting": "[4]", "result": "inactive"}, {"measurement": "outcome", "setting": "[5]", "result": "inactive [at 83.3 µM]"}, {"measurement": "Potency", "setting": "[1]", "result": "inactive"}, {"measurement": "Potency", "setting": "[2]", "result": "inactive"}, {"measurement": "Potency", "setting": "[3]", "result": "inactive"}]}, {"smiles": "COc1cc2c(CCNC(C)=O)c[nH]c2cc1O", "values": [{"measurement": "Potency", "setting": "[1]", "result": "inactive"}, {"measurement": "Potency", "setting": "[2]", "result": "inactive"}, {"measurement": "Potency", "setting": "[3]", "result": "inactive"}]}, {"smiles": "NC(=O)c1ccccc1", "values": [{"measurement": "outcome", "setting": "[4]", "result": "inactive"}, {"measurement": "outcome", "setting": "[5]", "result": "inactive"}, {"measurement": "Potency", "setting": "[1]", "result": "inactive"}, {"measurement": "Potency", "setting": "[2]", "result": "inactive"}, {"measurement": "Potency", "setting": "[3]", "result": "inactive"}]}, {"smiles": "CC1=C(/C=C/C(C)=C/C=C/C(C)=C\\C(=O)O)C(C)(C)CCC1", "values": [{"measurement": "Potency", "setting": "[1]", "result": "inactive"}, {"measurement": "Potency", "setting": "[2]", "result": "inactive"}, {"measurement": "Potency", "setting": "[3]", "result": "inactive"}]}, {"smiles": "CO/N=C(\\C(=O)N[C@@H]1C(=O)N2C(C(=O)O)=C(CSc3nc(=O)c(O)nn3C)CSC12)c1csc(N)n1", "note": "(stereo not given in full)", "values": [{"measurement": "Potency", "setting": "[1]", "result": "inactive"}, {"measurement": "Potency", "setting": "[2]", "result": "25.1 µM (active)"}]}, {"smiles": "C[N+](C)(C)CC=O", "values": [{"measurement": "Potency", "setting": "[1]", "result": "inactive"}, {"measurement": "Potency", "setting": "[2]", "result": "inactive"}, {"measurement": "Potency", "setting": "[3]", "result": "inactive"}]}, {"smiles": "N[C@H](C(=O)O)[C@H]1C[C@@H]1C(=O)O", "values": [{"measurement": "Potency", "setting": "[1]", "result": "inactive"}, {"measurement": "Potency", "setting": "[2]", "result": "inactive"}, {"measurement": "Potency", "setting": "[3]", "result": "inactive"}]}, {"smiles": "c1ccc(C(NCc2cccnc2)(c2ccccc2)c2ccccc2)cc1", "values": [{"measurement": "Potency", "setting": "[1]", "result": "inactive"}, {"measurement": "Potency", "setting": "[2]", "result": "inactive"}, {"measurement": "Potency", "setting": "[3]", "result": "inactive"}]}, {"smiles": "C[C@]12C=CC(=O)C=C1CC[C@@H]1C2=CC[C@]2(C)[C@@H](C(=O)CN3CCN(c4cc(N5CCCC5)nc(N5CCCC5)n4)CC3)CC[C@@H]12", "values": [{"measurement": "Potency", "setting": "[1]", "result": "inactive"}, {"measurement": "Potency", "setting": "[2]", "result": "inactive"}, {"measurement": "Potency", "setting": "[3]", "result": "inactive"}]}, {"smiles": "Nc1ccc(-c2ccc3ccccc3n2)cc1", "values": [{"measurement": "Potency", "setting": "[1]", "result": "inactive"}, {"measurement": "Potency", "setting": "[2]", "result": "inactive"}, {"measurement": "Potency", "setting": "[3]", "result": "inactive"}]}, {"smiles": "CCCOC(=O)c1c(-c2ccccc2)nc(CC)c(C(=O)SCC)c1CCC", "values": [{"measurement": "Potency", "setting": "[1]", "result": "inactive"}, {"measurement": "Potency", "setting": "[2]", "result": "inactive"}, {"measurement": "Potency", "setting": "[3]", "result": "inactive"}]}]}
